This is an account of results in PubChem BioAssay (EPA / NIEHS).

For orientation: AC50 means the concentration giving half of the maximal activity seen.

Active and inactive are the calls of the source. Rule for the calls: active = hit-call score of the fitted dose curve at least 0.9, where 1 is the maximum; inactive = score below 0.9.

In experiment [1] the target is Transcription factor E2F1 (Homo sapiens) (UniProt Q01094). The experiment can be described thus: ATG_E2F_CIS: Attagene CIS-FACTORIAL HepG2 Assay for human E2F Transcription Factor 1 (AID 2282935). The following applies: HepG2 Attagene cis-reporter, E2F reporter RNA transcripts; actives raise or lower the signal. Summed up: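 First, HepG2 cells were transfected with reporter transcription units. Next, they were dosed for 24 h. Then RNA was isolated, converted to cDNA, PCR-amplified, FAM-labeled, HpaI-digested and analyzed by capillary electrophoresis.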
Sequence of Transcription factor E2F1 (Homo sapiens) (Q01094 whole entry, looked up): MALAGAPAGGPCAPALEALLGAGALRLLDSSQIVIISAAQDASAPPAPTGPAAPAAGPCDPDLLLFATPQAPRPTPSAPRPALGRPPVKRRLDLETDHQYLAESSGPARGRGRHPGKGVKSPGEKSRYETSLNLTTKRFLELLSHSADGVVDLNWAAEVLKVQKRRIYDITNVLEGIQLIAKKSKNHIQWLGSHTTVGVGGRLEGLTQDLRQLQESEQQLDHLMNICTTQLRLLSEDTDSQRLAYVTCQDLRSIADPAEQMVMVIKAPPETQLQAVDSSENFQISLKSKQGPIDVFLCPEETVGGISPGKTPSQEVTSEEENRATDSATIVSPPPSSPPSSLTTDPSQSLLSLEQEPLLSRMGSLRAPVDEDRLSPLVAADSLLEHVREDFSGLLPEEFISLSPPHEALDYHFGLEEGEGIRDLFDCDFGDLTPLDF

The nature of experiment [2]: ATG_E_Box_CIS: Attagene CIS-FACTORIAL HepG2 Assay for human Enhancer Box (E-box) (AID 2282936). The following applies: HepG2 E-box cis-reporter transcription, actives raise or lower the signal. The procedure, abridged:
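Endogenous transcription factor activity was sensed in human HepG2 liver cells through transfected cis-promoter reporter units. After 24 h of dosing, total RNA was reverse-transcribed and reporter cDNA resolved by capillary electrophoresis.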

Experiment [3] is described as follows: ATG_M_61_CIS: Attagene CIS-FACTORIAL HepG2 Assay for M61 Transcription Factor (Internal Marker) (AID 2282937). Conditions: HepG2 Attagene CIS-FACTORIAL M61 internal marker reporter; actives raise or lower the signal. Summed up:
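Readout is reporter mRNA by RT-PCR, fluorescent primer extension and capillary electrophoresis, with gain or loss fitted relative to DMSO. Transfected HepG2 cells carrying endogenous-TF-driven cis reporters were exposed to chemicals for 24 hours.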

Experiment [4] is described as follows: ATG_EGR_CIS: Attagene CIS-FACTORIAL HepG2 Assay for human Early Growth Response 1 (EGR1) (AID 2282938). Conditions: HepG2 Attagene CIS-FACTORIAL EGR reporter mRNA; actives raise or lower the signal. Summed up: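 After 24 h compound exposure, RNA from reporter-transfected HepG2 cells was reverse-transcribed, PCR-amplified, fluorescently labelled and resolved by capillary electrophoresis. EGR1 reporter transcript changes, up or down, were fitted against DMSO, reflecting endogenous transcription-factor activity.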

Experiment [5] in a line: ATG_M_19_CIS: Attagene CIS-FACTORIAL HepG2 Assay for M19 Transcription Factor (Internal Marker) (AID 2282939). Conditions: HepG2 Attagene CIS-FACTORIAL M19 internal marker reporter; actives raise or lower the signal. Summed up: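 Background-control endpoint from a multiplexed HepG2 reporter panel. Cells carrying cis-regulated reporter constructs are treated 24 h, then reporter transcripts are amplified, fluorescently labelled and sized by capillary electrophoresis. DMSO defines baseline.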

A short description of experiment [6]: ATG_ERE_CIS: Attagene CIS-FACTORIAL HepG2 Assay for Estrogen Response Element (ERE) (AID 2282940). Conditions: HepG2 ERE cis-reporter, Attagene RNA transcript; actives raise or lower the signal. The procedure, abridged: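 Cells used were human hepatoma HepG2, transfected with multiple reporter transcription units under cis-regulatory promoters. Reporter mRNA, read 24 h post-dosing via fluorescent RT-PCR products on capillary electrophoresis, was fitted bidirectionally relative to DMSO.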

The nature of experiment [7]: ATG_Ets_CIS: Attagene CIS-FACTORIAL HepG2 Assay for human Erythroblast Transformation Specific (ETS) (AID 2282941). The following applies: HepG2 ETS cis-reporter transcription, actives raise or lower the signal. Summed up: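 Cis-regulated reporter mRNA induction in HepG2 (transient transfection), 24 h exposure, RT-PCR plus capillary electrophoresis detection; DMSO serves as negative control and baseline.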

For experiment [8], the target named is Hepatocyte nuclear factor 3-beta (Homo sapiens) (UniProt Q9Y261). The experiment can be described thus: ATG_FoxA2_CIS: Attagene CIS-FACTORIAL HepG2 Assay for human Forkhead box A2 (FOXA2) (AID 2282942). The following applies: HepG2 cis-reporter transcription factor activity, 24 h; actives raise or lower the signal. Summed up: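 Endogenous transcription factor activity is captured via cis-element-driven reporter transcripts in transfected HepG2. Total RNA taken at 24 h post-dosing; labelled RT-PCR products resolved by capillary electrophoresis. Gain or loss fitted versus DMSO.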
Sequence of Hepatocyte nuclear factor 3-beta (Homo sapiens) (Q9Y261 whole entry, looked up): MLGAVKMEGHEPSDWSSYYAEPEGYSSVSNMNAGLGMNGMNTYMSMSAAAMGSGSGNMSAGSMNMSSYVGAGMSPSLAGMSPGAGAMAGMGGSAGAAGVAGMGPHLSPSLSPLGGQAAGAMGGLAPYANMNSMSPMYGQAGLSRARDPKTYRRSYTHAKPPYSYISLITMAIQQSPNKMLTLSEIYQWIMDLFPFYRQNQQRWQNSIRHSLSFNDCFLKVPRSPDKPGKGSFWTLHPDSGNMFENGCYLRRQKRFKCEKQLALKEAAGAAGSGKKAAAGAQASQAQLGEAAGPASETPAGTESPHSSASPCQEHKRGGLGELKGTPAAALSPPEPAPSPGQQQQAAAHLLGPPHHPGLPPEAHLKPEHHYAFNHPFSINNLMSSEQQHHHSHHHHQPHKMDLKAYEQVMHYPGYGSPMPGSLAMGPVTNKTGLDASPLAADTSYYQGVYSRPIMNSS

The nature of experiment [9]: ATG_FoxO_CIS: Attagene CIS-FACTORIAL HepG2 Assay for human Forkhead box O (FoxO) (AID 2282943). The following applies: HepG2 Attagene cis-reporter, FoxO element, mRNA; actives raise or lower the signal. The procedure, abridged: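 Values reflect reporter mRNA induction or loss in HepG2 cells 24 h post-dosing, fitted bidirectionally with DMSO as negative control and baseline. Detection used RT-PCR and fluorescence capillary electrophoresis.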

Experiment [10] is described as follows: ATG_GATA_CIS: Attagene CIS-FACTORIAL HepG2 Assay for human GATA Binding Protein (AID 2282944). The following applies: HepG2 GATA cis-element reporter, Attagene multiplex mRNA; actives raise or lower the signal. The procedure, abridged: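 Endogenous transcription factor activity was captured through cis-promoter-driven reporters in transfected HepG2 cells. After 24 h exposure, reporter transcripts were quantified by RT-PCR with fluorescent capillary electrophoresis, and responses fitted both directions against DMSO.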

The nature of experiment [11]: ATG_GLI_CIS: Attagene CIS-FACTORIAL HepG2 Assay for human Zinc Finger Protein GLI1 (AID 2282945). The following applies: HepG2, Attagene cis-factorial reporter mRNA, GLI element; actives raise or lower the signal. The procedure, abridged:
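HepG2 cells transiently transfected with cis-promoter multiplexed reporter units report endogenous transcription factor activity. After 24 h chemical exposure, reporter mRNA was quantified by RT-PCR, 6-FAM labelling, HpaI digestion and capillary electrophoresis, with bidirectional fitting against DMSO.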

Experiment [12] can be described thus: ATG_GRE_CIS: Attagene CIS-FACTORIAL HepG2 Assay for human Glucocorticoid Response Elements (GRE) (AID 2282947). The following applies: HepG2 GRE cis-reporter, Attagene multiplex mRNA; actives raise or lower the signal. The procedure, abridged:
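Cells (HepG2) bearing transfected cis-promoter reporter transcription units were treated with chemical for 24 hours. Reporter mRNA was measured via RT-PCR with capillary electrophoresis, and activity was fitted in both directions relative to DMSO.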

Experiment [13] can be described thus: ATG_ISRE_CIS: Attagene CIS-FACTORIAL HepG2 Assay for human Interferon Regulatory Factor 1 (IRF1) binding to an Interferon-Stimulated Response Element (ISRE) (AID 2282948). The following applies: HepG2 ISRE cis-reporter (Attagene), mRNA transcription readout; actives raise or lower the signal. Summed up: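 Multiplexed mRNA reporter readout in human liver HepG2 cells: cis-element-driven reporters transfected, compound added for 24 h, transcripts amplified, fluorescently labelled and sized by capillary electrophoresis; curve fitting bidirectional against DMSO.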

The nature of experiment [14]: ATG_M_32_CIS: Attagene CIS-FACTORIAL HepG2 Assay for M32 Transcription Factor (Internal Marker) (AID 2282949).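 Note: background control marker of the multiplexed CIS panel rather than a real target.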 The following applies: HepG2 Attagene cis-factorial M32 reporter, mRNA; actives raise or lower the signal. The procedure, abridged:
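HepG2 transfectants (cis-regulated reporter transcription units) dosed 24 h. Reporter mRNA by RT-PCR plus CE, analysed as gain or loss relative to DMSO.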

Experiment [15] is described as follows: ATG_M_06_CIS: Attagene CIS-FACTORIAL HepG2 Assay for M06 Transcription Factor (Internal Marker) (AID 2282950). The following applies: HepG2 Attagene CIS-FACTORIAL M06 internal marker reporter; actives raise or lower the signal. Summed up:
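Steps: transfect HepG2 with multiplexed cis-element reporter constructs; dose chemical 24 h; extract RNA with DNase treatment; reverse-transcribe, PCR-amplify, 6-FAM label, HpaI digest; separate fragments by capillary electrophoresis. Activity fitted both directions versus DMSO.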

The target in experiment [16] is Hypoxia-inducible factor 1-alpha (Homo sapiens) (UniProt Q16665). The experiment can be described thus: ATG_HIF1a_CIS: Attagene CIS-FACTORIAL HepG2 Assay for human Hypoxia Inducible Factor 1 (HIF1A) (AID 2282951). Conditions: HepG2 Attagene cis-factorial HIF1a reporter transcription; actives raise or lower the signal. The procedure, abridged: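 Activity is fitted in both directions relative to DMSO. Reporter transcripts are read by RT-PCR, fluorescent primer extension and capillary electrophoresis after 24 h chemical treatment. The cells are HepG2 carrying transiently transfected cis-element-driven reporter units responding to endogenous factors.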
Sequence of Hypoxia-inducible factor 1-alpha (Homo sapiens) (Q16665 whole entry, looked up): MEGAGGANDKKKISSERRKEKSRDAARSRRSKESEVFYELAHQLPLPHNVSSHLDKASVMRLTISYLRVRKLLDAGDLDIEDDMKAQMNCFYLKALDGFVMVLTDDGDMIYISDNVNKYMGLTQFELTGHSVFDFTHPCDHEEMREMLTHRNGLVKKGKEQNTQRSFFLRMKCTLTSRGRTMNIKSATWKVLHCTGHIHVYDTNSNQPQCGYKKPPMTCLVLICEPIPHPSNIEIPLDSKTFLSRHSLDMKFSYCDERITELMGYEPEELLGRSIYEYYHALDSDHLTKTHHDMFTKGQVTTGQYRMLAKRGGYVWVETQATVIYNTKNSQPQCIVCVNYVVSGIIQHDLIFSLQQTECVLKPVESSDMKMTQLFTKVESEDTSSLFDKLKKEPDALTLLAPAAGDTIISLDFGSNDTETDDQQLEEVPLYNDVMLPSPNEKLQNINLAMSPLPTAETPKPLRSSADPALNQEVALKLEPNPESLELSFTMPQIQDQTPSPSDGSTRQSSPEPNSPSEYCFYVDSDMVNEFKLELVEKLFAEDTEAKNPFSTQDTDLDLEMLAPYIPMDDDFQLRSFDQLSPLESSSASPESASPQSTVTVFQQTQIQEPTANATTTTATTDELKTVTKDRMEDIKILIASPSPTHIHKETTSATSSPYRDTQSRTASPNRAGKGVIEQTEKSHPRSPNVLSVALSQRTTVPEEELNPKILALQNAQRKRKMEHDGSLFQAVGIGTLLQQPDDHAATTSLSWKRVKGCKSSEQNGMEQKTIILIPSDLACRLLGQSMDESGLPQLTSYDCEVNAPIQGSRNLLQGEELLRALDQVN

Experiment [17] addresses Heat shock factor protein 1 (Homo sapiens) (UniProt Q00613). The experiment can be described thus: ATG_HSE_CIS: Attagene CIS-FACTORIAL HepG2 Assay for human Heat Shock Transcription Factor 1 (HSE) (AID 2282953). Conditions: HepG2 HSE cis-reporter, Attagene RNA transcription; actives raise or lower the signal. Summed up:
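Cells were transfected with cis-element-driven reporter constructs, dosed for 24 h, then total RNA was reverse-transcribed and reporter cDNA amplified, FAM-labelled and digested with HpaI. Fragments were resolved by capillary electrophoresis; gain or loss was fitted against DMSO.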

Experiment [18] can be described thus: ATG_MRE_CIS: Attagene CIS-FACTORIAL HepG2 Assay for human Metal Responsive Element (MRE) (AID 2282954). Conditions: HepG2 MRE cis-reporter transcription, Attagene multiplex; actives raise or lower the signal. Summed up: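 Cells were transfected with cis-promoter reporter transcription units, then dosed for 24 h. RNA was reverse-transcribed, amplified, fluorescently labelled and resolved by capillary electrophoresis, and activity was fitted in both directions relative to DMSO.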

A short description of experiment [19]: ATG_PBREM_CIS: Attagene CIS-FACTORIAL HepG2 Assay for human Phenobarbital-responsive Enhancer Module (PBREM) (AID 2282955). Conditions: HepG2 PBREM cis-reporter, Attagene multiplexed transcription; actives raise or lower the signal. Summed up:
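Endogenous transcription factor activity was read from reporter transcripts in transiently transfected human HepG2 liver cells after 24 h dosing. RT-PCR products were fluorescently labelled, HpaI-cut and sized by capillary electrophoresis; activity fitted bidirectionally against DMSO baseline.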

Sequence of Heat shock factor protein 1 (Homo sapiens) (Q00613 whole entry, looked up, the tested form may be a part): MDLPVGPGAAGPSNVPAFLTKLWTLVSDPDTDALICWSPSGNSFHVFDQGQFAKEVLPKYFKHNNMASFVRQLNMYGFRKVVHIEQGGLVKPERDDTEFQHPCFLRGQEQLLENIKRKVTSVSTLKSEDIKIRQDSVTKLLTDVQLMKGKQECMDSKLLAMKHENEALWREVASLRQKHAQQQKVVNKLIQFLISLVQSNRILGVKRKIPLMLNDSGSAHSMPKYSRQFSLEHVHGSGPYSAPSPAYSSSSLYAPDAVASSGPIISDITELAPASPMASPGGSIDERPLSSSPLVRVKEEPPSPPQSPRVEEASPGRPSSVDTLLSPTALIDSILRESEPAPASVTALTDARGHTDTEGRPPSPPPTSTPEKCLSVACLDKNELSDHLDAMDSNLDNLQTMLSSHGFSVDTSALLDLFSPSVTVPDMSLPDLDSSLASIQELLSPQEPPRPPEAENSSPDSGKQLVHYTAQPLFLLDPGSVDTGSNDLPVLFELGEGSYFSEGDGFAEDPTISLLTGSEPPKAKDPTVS

With `C[C@]12C=CC(=O)C=C1CC[C@H]1[C@@H]3C[C@@H](O)[C@](O)(C(=O)CO)[C@@]3(C)C[C@H](O)[C@@]12F`, the outcome in experiment [1], in experiment [2], in experiment [3], in experiment [4], in experiment [5] and in [7] was inactive. Further, the result in [8], in experiment [9], in [10], in experiment [11], in experiment [13] and in experiment [14] was inactive. Besides, the compound was classed as inactive in [15], in [16], in experiment [17] and in experiment [18]. Moreover, the AC50 in experiment [6] was 17.8 µM (active); in experiment [12], 0.14 µM (active).
Regarding `CCCCCOC(C)=O`, the compound was called inactive in [1], in experiment [2], in experiment [3], in experiment [4], in experiment [5] and in experiment [6]. Further, the call in experiment [7], in experiment [8], in experiment [9], in [10], in experiment [11] and in [12] was inactive. The compound was classed as inactive in [13], in experiment [14], in [15], in [16], in experiment [17] and in experiment [19].
As for `CCCCCCOC(=O)CC(CC(=O)OCCCCCC)(OC(=O)CCC)C(=O)OCCCCCC`, the compound was classed as inactive in [1], in experiment [2], in [3], in experiment [4], in experiment [5] and in [6]. Moreover, the outcome in [7], in experiment [8], in experiment [9], in [10], in experiment [11] and in experiment [12] was inactive. For the same compound, the compound was called inactive in [13], in experiment [14], in experiment [15], in [16], in experiment [17] and in [18]. In addition, the result in [19] was inactive.
